# Source: PubChem BioAssay (Tox21)
# Records with an inconclusive call do not appear. Entries that show only a call come without a potency. Calls of active or inactive are those of the source. Unless noted, calls come from the whole dose curve; as a rule, active = well fitted curve in the direction sought with a large enough effect in the repeat runs; inconclusive = weak or mixed curves; inactive = no such curve, though single readings can be large; an effect the other way counts as inactive or inconclusive.
# Columns and labels:
# [1] = qHTS assay for small molecule agonists of the p53 signaling pathway (AID 651631; calls by dose curve; note: nearly all actives have a fitted effect of over 15% in size; note: potency is the fitted concentration of half-maximal effect)
# Procedure, shortened: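 Agonist mode screen using a stably integrated beta-lactamase gene under p53 response elements in HCT-116 cells. Compound exposure lasts 16 h at 37 °C; fluorescence intensity is measured following 2 h FRET substrate loading.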
# [2] = qHTS assay for identifying genotoxic compounds that show differential cytotoxicity against isogenic chicken DT40 cell lines with known DNA damage response pathways - Rev3 mutant cell line (AID 743014); note: nearly all actives have a fitted effect of over 55% in size; note: potency is the fitted concentration of half-maximal effect
# [3] = target: Estrogen receptor (Homo sapiens) (UniProt P03372); test: qHTS assay to identify small molecule antagonists of the estrogen receptor alpha (ER-alpha) signaling pathway (AID 743069; active = well fitted curve in the direction sought with a large enough effect in the signal ratio in the repeat runs, not every such curve was filed as active; the % refers to the signal ratio)
# Procedure, shortened: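 Reporter cells (ER-alpha-bla, HEK293 background) are conditioned overnight in stripped-serum medium (2% charcoal-stripped FBS). Compound and 17beta-estradiol exposure runs 18 hr at 37C, 5% CO2.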
# [4] = target: Glucocorticoid receptor (Homo sapiens) (UniProt P04150); test: qHTS assay to identify small molecule antagonists of the glucocorticoid receptor (GR) signaling pathway (AID 720692; active = well fitted inhibition curve with a large enough effect in the signal ratio in the repeat runs, not every such curve was filed as active; the % refers to the signal ratio; note: potency is the fitted concentration of half-maximal effect)
# Procedure, shortened: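 GR-bla HeLa cells carrying a GRE-driven beta-lactamase reporter received compound after 4 h plating, then dexamethasone (5 nM final). After 18 h at 37C, the FRET substrate was loaded for 2 h at room temperature and fluorescence read.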
# [5] = target: Androgen receptor (Homo sapiens) (UniProt P10275); test: qHTS assay to identify small molecule antagonists of the androgen receptor (AR) signaling pathway (AID 743035; active = well fitted inhibition curve with a large enough effect in the signal ratio in the repeat runs, not every such curve was filed as active; the % refers to the signal ratio)
# Procedure, shortened: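 HEK293 cells stably carrying UAS-beta-lactamase reporter, 2,000/well, given compounds plus R1881 agonist and incubated 16 h at 37C. LiveBLAzer B/G FRET substrate then added for 2 h at room temperature before fluorescence reading.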
# [6] = target: Androgen receptor (Homo sapiens) (UniProt P10275); test: qHTS assay to identify small molecule agonists of the androgen receptor (AR) signaling pathway using the MDA cell line (AID 743040; note: nearly all actives have a fitted effect of over 20% in size)
# Procedure, shortened: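 Human breast carcinoma MDA-kb2 reporter cells (MMTV-luc, AR/GR elements) were treated for 16 h at 37C in 0% CO2 following a 5 h settling period. Signal was quantified by ONE-Glo luminescence.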
# [7] = target: Androgen receptor (Homo sapiens) (UniProt P10275); test: qHTS assay to identify small molecule antagonists of the androgen receptor (AR) signaling pathway using the MDA cell line (AID 743042; note: nearly all actives have a fitted effect of over 55% in size; note: potency is the fitted concentration of half-maximal effect)
# Procedure, shortened: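 MDA-kb2 breast carcinoma cells carrying MMTV-luciferase (AR/GR responsive) were co-treated with compounds and the agonist R1881 for 16 h at 37C. Inhibition read as ONE-Glo luminescence; CellTiter-Fluor fluorescence measured in parallel for cytotoxicity.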
# [8] = target: Androgen receptor (Homo sapiens) (UniProt P10275); test: qHTS assay to identify small molecule agonists of the androgen receptor (AR) signaling pathway (AID 743036; active = well fitted activation curve with a large enough effect in the signal ratio in the repeat runs, with a control signal flat, not every such curve was filed as active; the % refers to the signal ratio)
# Procedure, shortened: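 Quantitative HTS of the Tox21 10K library in HEK293 cells bearing a stably integrated UAS-controlled beta-lactamase reporter. Compound exposure lasted 16 h at 37C. Reporter activity was detected by FRET substrate fluorescence after 2 h at room temperature.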
# Estrogen receptor (Homo sapiens), sequence (P03372 whole entry, looked up): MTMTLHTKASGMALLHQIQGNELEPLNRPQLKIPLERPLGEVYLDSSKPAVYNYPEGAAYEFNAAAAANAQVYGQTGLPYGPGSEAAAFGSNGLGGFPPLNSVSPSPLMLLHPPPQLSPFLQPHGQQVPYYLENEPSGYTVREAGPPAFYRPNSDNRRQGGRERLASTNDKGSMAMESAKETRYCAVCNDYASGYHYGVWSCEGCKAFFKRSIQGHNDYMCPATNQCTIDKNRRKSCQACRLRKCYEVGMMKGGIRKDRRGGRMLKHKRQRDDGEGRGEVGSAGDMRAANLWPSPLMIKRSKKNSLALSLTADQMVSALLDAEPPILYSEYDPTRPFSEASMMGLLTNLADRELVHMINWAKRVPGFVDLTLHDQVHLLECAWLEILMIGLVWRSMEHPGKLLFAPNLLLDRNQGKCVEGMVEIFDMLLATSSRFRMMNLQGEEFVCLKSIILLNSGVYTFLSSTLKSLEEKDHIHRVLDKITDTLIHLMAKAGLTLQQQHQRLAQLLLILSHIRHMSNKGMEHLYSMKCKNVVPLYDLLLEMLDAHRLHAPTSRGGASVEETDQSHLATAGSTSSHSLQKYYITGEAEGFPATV
# Glucocorticoid receptor (Homo sapiens), sequence (P04150 whole entry, looked up): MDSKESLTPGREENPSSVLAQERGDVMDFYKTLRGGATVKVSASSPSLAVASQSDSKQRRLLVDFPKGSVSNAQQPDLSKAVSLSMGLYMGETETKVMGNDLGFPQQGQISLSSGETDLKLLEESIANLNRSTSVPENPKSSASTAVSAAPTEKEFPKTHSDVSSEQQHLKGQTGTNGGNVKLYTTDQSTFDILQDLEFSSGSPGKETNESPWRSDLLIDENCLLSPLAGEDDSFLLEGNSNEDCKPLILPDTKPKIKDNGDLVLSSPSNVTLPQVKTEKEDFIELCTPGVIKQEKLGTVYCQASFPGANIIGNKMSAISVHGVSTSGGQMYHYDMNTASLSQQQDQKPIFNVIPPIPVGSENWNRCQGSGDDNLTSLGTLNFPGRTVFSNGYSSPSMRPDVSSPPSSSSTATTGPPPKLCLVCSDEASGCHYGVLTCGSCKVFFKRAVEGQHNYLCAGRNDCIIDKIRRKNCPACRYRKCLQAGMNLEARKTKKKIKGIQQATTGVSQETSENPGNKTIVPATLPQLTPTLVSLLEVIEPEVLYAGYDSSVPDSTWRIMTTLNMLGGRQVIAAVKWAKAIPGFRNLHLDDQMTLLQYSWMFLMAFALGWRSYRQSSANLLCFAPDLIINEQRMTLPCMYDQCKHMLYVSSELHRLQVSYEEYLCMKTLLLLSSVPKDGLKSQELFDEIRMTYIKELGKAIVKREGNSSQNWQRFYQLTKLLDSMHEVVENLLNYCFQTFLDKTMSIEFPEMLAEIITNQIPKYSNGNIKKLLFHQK
# Androgen receptor (Homo sapiens), sequence (P10275 whole entry, looked up): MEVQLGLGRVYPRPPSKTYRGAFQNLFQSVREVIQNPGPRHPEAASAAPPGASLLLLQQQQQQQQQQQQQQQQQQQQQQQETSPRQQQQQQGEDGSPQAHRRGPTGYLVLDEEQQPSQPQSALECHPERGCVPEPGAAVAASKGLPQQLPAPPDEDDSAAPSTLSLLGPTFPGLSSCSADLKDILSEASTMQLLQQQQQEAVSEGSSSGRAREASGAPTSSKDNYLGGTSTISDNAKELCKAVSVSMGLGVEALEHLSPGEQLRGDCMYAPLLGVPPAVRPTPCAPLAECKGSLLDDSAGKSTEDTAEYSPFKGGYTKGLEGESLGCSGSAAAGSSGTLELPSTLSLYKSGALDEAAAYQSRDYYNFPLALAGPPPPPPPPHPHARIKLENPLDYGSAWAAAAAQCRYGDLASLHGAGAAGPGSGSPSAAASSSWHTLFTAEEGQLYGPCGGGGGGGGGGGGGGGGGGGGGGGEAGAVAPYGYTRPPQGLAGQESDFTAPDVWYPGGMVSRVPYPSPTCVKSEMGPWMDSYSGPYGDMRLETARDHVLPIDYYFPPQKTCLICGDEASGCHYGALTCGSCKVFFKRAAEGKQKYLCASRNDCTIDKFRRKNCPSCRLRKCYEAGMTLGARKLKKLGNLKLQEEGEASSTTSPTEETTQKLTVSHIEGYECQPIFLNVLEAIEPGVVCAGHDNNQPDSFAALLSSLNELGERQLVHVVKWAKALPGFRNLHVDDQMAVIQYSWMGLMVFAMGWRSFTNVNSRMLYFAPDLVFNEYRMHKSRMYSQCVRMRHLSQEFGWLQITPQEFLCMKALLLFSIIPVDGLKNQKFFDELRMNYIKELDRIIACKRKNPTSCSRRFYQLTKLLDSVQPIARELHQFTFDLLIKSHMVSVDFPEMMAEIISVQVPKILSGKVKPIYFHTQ
smiles,measurement,setting,value
CN[C@H]1C[C@@H](N)[C@H](O)[C@@H](O[C@@H]2O[C@H](CO)[C@H](O)[C@@H]3OC4(O[C@H]23)O[C@H](C(N)CO)[C@H](O)[C@H](O)[C@H]4O)[C@@H]1O (stereo partly drawn),Potency,[1],inactive
CN1[C@H]2CC[C@@H]1[C@@H](C(=O)O)[C@@H](OC(=O)c1ccccc1)C2,Potency,[2],inactive
same,Potency,[3],inactive
[2H]C([2H])([2H])[C@H](N)Cc1ccccc1,Potency,[1],inactive
same,Potency,[4],inactive
same,Potency,[5],inactive
same,Potency,[6],inactive
same,Potency,[7],inactive
same,Potency,[3],inactive
CCNC(C)Cc1cccc(C(F)(F)F)c1 (stereo not drawn),Potency,[4],inactive
same,Potency,[3],inactive
O=[N+]([O-])c1cc(I)c(O)c(I)c1,Potency,[1],5.31 µM (active)
same,Potency,[6],inactive
same,Potency,[7],inactive
O=c1[nH]cc(N(CCCl)CCCl)c(=O)[nH]1,Potency,[1],21.1 µM (active)
same,Potency,[3],inactive
S=C(S)N1CCNCC1,Potency,[4],inactive
same,Potency,[3],inactive
C[C@H]1CC[C@]2(NC1)O[C@H]1C[C@H]3[C@@H]4CC[C@H]5C[C@@H](O[C@@H]6O[C@H](CO)[C@H](O[C@@H]7O[C@H](CO)[C@@H](O)[C@H](O[C@@H]8OC[C@@H](O)[C@H](O)[C@H]8O)[C@H]7O[C@@H]7O[C@H](CO)[C@@H](O)[C@H](O)[C@H]7O)[C@H](O)[C@H]6O)CC[C@]5(C)[C@H]4CC[C@]3(C)[C@H]1[C@@H]2C,Potency,[2],2.37 µM (active)
same,Potency,[6],inactive
same,Potency,[7],5.96 µM (active)
CN=C1CN(O)C(c2ccccc2)=c2cc(Cl)ccc2=N1,Potency,[1],inactive
same,Potency,[4],inactive
same,Potency,[2],inactive
same,Potency,[3],inactive
CCCCC[C@@H](O)C1C(=O)OC(C)[C@H](O)/C=C/C=C/C=C/C=C/C=C(\C)C(O)C(O)C(O)C[C@H](O)C[C@H](O)C[C@H](O)C[C@H](O)C[C@@H]1O (stereo partly drawn),Potency,[4],inactive
same,Potency,[2],inactive
same,Potency,[3],inactive
CC(=O)O[C@H]1C[C@H](O[C@H]2[C@@H](O)C[C@H](O[C@H]3[C@@H](O)C[C@H](OC4CC[C@@]5(C)[C@H](CC[C@@H]6[C@@H]5CC[C@]5(C)[C@@H](C7=CC(=O)OC7)CC[C@]65O)C4)O[C@@H]3C)O[C@@H]2C)O[C@H](C)[C@H]1O[C@@H]1O[C@H](CO)[C@@H](O)[C@H](O)[C@H]1O (stereo partly drawn),Potency,[7],1.68 µM (active)
CC(N)Cc1ccc(O)cc1 (stereo not drawn),Potency,[1],inactive
same,Potency,[4],inactive
same,Potency,[2],inactive
same,Potency,[3],inactive
C=CCN1CC[C@]23c4c5ccc(O)c4O[C@H]2[C@@H](O)C=C[C@H]3[C@H]1C5,Potency,[5],inactive
same,Potency,[8],inactive
same,Potency,[6],inactive
same,Potency,[7],inactive
CCCCCCCCCC(=O)O[C@H]1CC[C@H]2[C@@H]3CCC4=CC(=O)CC[C@]4(C)[C@H]3CC[C@]12C,Potency,[2],inactive
same,Potency,[3],inactive
COc1ccc2c(c1)C13CCCC[C@@H]1C(C2)N(C)CC3 (stereo partly drawn),Potency,[4],inactive
CC1(C)[C@H](C=C(Cl)Cl)[C@H]1C(=O)OCc1c(F)c(F)cc(F)c1F,Potency,[4],inactive
same,Potency,[3],inactive
C[N+]1([O-])[C@@H]2CC[C@H]1CC(OC(=O)C(CO)c1ccccc1)C2 (stereo partly drawn),Potency,[4],inactive
same,Potency,[2],inactive
same,Potency,[3],inactive
CC(C)(O)[C@@H]1[C@H]2OC(=O)[C@@H]1[C@]1(O)C[C@H]3O[C@]34C(=O)O[C@H]2[C@]14C,Potency,[1],inactive
same,Potency,[4],inactive
CNc1ccc(C(=O)CC(O)CCC(C)C2OC(=O)CC(O)CC(=O)CC(O)CC(O)CC(O)CC(O)CC3(O)CC(O)C(C(=O)OC)C(CC(O[C@@H]4O[C@H](C)[C@@H](O)[C@H](N)[C@@H]4O)/C=C/C=C/C=C/C=C/C=C/C=C/C=C/C2C)O3)cc1 (stereo partly drawn),Potency,[4],inactive
same,Potency,[3],inactive
CCON=O,Potency,[4],inactive
same,Potency,[2],inactive
same,Potency,[3],inactive
CC(=O)OC1CN2CCC1CC2 (stereo not drawn),Potency,[1],inactive
same,Potency,[4],inactive
same,Potency,[2],inactive
same,Potency,[3],inactive
CCC(C)(S(=O)(=O)CC)S(=O)(=O)CC,Potency,[1],inactive
same,Potency,[2],inactive
same,Potency,[3],inactive
C[N+]1(C)CCCCC1COC(=O)C(O)(c1ccccc1)c1ccccc1 (stereo not drawn),Potency,[4],inactive
same,Potency,[5],inactive
same,Potency,[8],inactive
same,Potency,[6],inactive
same,Potency,[7],inactive
O=C(C[C@@H]1NCCC[C@H]1O)Cn1cnc2cc(Br)c(Cl)cc2c1=O,Potency,[1],inactive
same,Potency,[4],inactive
C[N+]1([O-])[C@@H]2CC(OC(=O)[C@H](CO)c3ccccc3)C[C@H]1[C@@H]1O[C@@H]12 (stereo partly drawn),Potency,[4],inactive
same,Potency,[2],inactive
same,Potency,[5],inactive
same,Potency,[6],inactive
same,Potency,[7],inactive
same,Potency,[3],inactive
O[C@H]1[C@H]2[C@H](O)CCCN2C[C@H]1O,Potency,[4],inactive
O=C1CCO1,Potency,[4],inactive
same,Potency,[5],inactive
same,Potency,[8],inactive
same,Potency,[6],inactive
same,Potency,[7],inactive
NC1=NC(=O)N2CC12 (stereo not drawn),Potency,[2],inactive
same,Potency,[3],inactive
CCCC(C)(COC(N)=O)COC(=O)NC1CC1 (stereo not drawn),Potency,[4],inactive
CC(C)C[C@H](CN)CC(=O)O,Potency,[4],inactive
Cc1nnc2n1-c1ccc(Cl)cc1C(c1ccccc1Cl)=NC2,Potency,[1],inactive
CC[C@H]1[C@@H]2C[C@H]3[C@@H]4N(C)c5ccccc5[C@]45C[C@@H](C2[C@H]5O)N3[C@@H]1O (stereo partly drawn),Potency,[1],inactive
same,Potency,[4],inactive
same,Potency,[2],inactive
same,Potency,[3],inactive
Cc1nnc2n1-c1ccc(Cl)cc1C(c1ccccc1)=NC2,Potency,[1],inactive
same,Potency,[4],6.01 µM (active)
same,Potency,[2],inactive
CNC1(c2ccccc2Cl)CCCCC1=O (stereo not drawn),Potency,[1],inactive
same,Potency,[4],inactive
same,Potency,[2],inactive
COc1ccc2c3c1O[C@H]1C(=O)CC[C@H]4[C@@H](C2)N(C)CC[C@]314,Potency,[2],inactive
same,Potency,[3],inactive
C=CC[C@]1(O)CC[C@H]2[C@@H]3CCC4=CCCC[C@@H]4[C@H]3CC[C@@]21C,Potency,[1],inactive
same,Potency,[4],7.56 µM (active)
same,Potency,[2],inactive
